# Assay results: the supplement of paper PMC8773631
# “And” between values parts separate entries of the source, which are not always exact repeats. Identical values can stand only once. Counter-ions that a name gives are not always drawn. ± gives the uncertainty stated by the source.
# System: NCC-MFS5-C1
# Assay: cell viability relative to DMSO control; higher = less growth inhibition
# Settings: 10 µM; treatment time: 3 days
# Procedure: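 NCC-MFS5-C1 myxofibrosarcoma cells (1x10^4 per well, 384-well) were treated on day 2 with 10 µM of each drug. On day 5, viability was read by CCK-8 absorbance at 450 nm and normalised to the DMSO control (%), n = 2.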
row,SMILES,cell viability
1,Cn1nnc2c(C(N)=O)ncn2c1=O [Temozolomide],99.4 ± 23%
2,Clc1ccc(C(c2ccccc2Cl)C(Cl)Cl)cc1 (stereo not given) [Mitotane],76.1 ± 3.1%
3,O=C(CCBr)N1CCN(C(=O)CCBr)CC1 [Pipobroman-D8],108 ± 6.2%
4,COc1c2ccoc2cc2oc(=O)ccc12 [Bergapten],105 ± 18%
5,COc1c2occc2cc2ccc(=O)oc12 [Methoxsalen],116 ± 22%
6,CC/C(=C(/CC)c1ccc(O)cc1)c1ccc(O)cc1 [Diethylstilbestrol],87.8 ± 22%
7,COc1cc2nccc(Oc3ccc(NC(=O)NC4CC4)c(Cl)c3)c2cc1C(N)=O [Lenvatinib (E7080)],75.4 ± 0.93%
8,C[C@]12CC[C@@H]3c4ccc(O)cc4C[C@@H](CCCCCCCCC[S+]([O-])CCCC(F)(F)C(F)(F)F)[C@H]3[C@@H]1CC[C@@H]2O (stereo not given in full) [Fulvestrant],74.38 ± 0.27%
9,CCN(CC)CCNC(=O)c1c(C)[nH]c(/C=C2\C(=O)Nc3ccc(F)cc32)c1C [Sunitinib Malate],7.73 ± 5.5%
10,Cc1ccc(S(=O)(=O)Nc2nc3ccccc3nc2Nc2ccc3nsnc3c2)cc1 [XL147 analog],84.5 ± 6%
11,COc1cc2nccc(Oc3ccc(NC(=O)C4(C(=O)Nc5ccc(F)cc5)CC4)cc3)c2cc1OC,93.8 ± 6.7%
12,O=C(Nc1nc2cccc(-c3ccc(CN4CCS(=O)(=O)CC4)cc3)n2n1)C1CC1 [Filgotinib (GLPG0634)],93.1 ± 4.5%
13,Cc1ccc(C(=O)Nc2ccc(CN3CCN(C)CC3)c(C(F)(F)F)c2)cc1C#Cc1cnc2cccnn12,-2.74 ± 0.27%
14,Nc1nc(CC(=O)Nc2ccc(CCNC[C@H](O)c3ccccc3)cc2)cs1 [Mirabegron],82.5 ± 4.6%
15,CCN1CCN(c2ccc(Nc3cc(N(C)C(=O)Nc4c(Cl)c(OC)cc(OC)c4Cl)ncn3)cc2)CC1,59.8 ± 5.6%
16,COc1cc2c(Oc3ccc(NC(=O)C4(C(=O)Nc5ccc(F)cc5)CC4)cc3F)ccnc2cc1OCCCN1CCOCC1,7.35 ± 2%
17,CS(=O)(=O)CCNCc1ccc(-c2ccc3ncnc(Nc4ccc(OCc5cccc(F)c5)c(Cl)c4)c3c2)o1 [Lapatinib],58.6 ± 2.2%
18,CC(C)c1nc(CN(C)C(=O)N[C@@H](CCN2CCOCC2)C(=O)N[C@H](CC[C@H](Cc2ccccc2)NC(=O)OCc2cncs2)Cc2ccccc2)cs1 [Cobicistat (GS-9350)],61.5 ± 0.43%
19,COc1cc(OC)cc(N(CCNC(C)C)c2ccc3ncc(-c4cnn(C)c4)nc3c2)c1 [Erdafitinib],33.1 ± 2%
20,Cc1ccc(Nc2nccc(N(C)c3ccc4c(C)n(C)nc4c3)n2)cc1S(N)(=O)=O,61 ± 11%

row,SMILES,cell viability
1,O=c1[nH]c(=O)n([C@H]2C[C@H](O)[C@@H](CO)O2)cc1F [Floxuridine],80 ± 3.9%
2,CCN1CCN(Cc2ccc(Nc3ncc(F)c(-c4cc(F)c5nc(C)n(C(C)C)c5c4)n3)nc2)CC1 [Abemaciclib],76.5 ± 6.7%
3,COC(=O)C[C@](O)(CCCC(C)(C)O)C(=O)O[C@@H]1C(OC)=C[C@]23CCCN2CCc2cc4c(cc2[C@H]13)OCO4 [Homoharringtonine],54 ± 5.4%
4,COc1ccc2c(c1OC)C(=O)O[C@@H]2[C@H]1c2c(cc3c(c2OC)OCO3)CCN1C [Noscapine HCl],75.82 ± 0.21%
5,COc1cc([C@@H]2c3cc4c(cc3[C@@H](O[C@@H]3O[C@@H]5CO[C@@H](C)O[C@H]5[C@H](O)[C@H]3O)[C@H]3COC(=O)[C@H]23)OCO4)cc(OC)c1O [Etoposide],74.3 ± 9%
6,Oc1ncnc2[nH]ncc12 [Allopurinol],86.2 ± 18%
7,CN(C)c1nc(N(C)C)nc(N(C)C)n1 [Altretamine],103 ± 3.1%
8,N#CC1(c2ccc(NC(=O)c3cccnc3NCc3ccncc3)cc2)CCCC1 [Apatinib],80.9 ± 2%
9,Nc1ccn([C@@H]2O[C@H](CO)[C@@H](O)[C@@H]2O)c(=O)n1 [Cytosine β-D-arabinofuranoside hydrochloride],118 ± 20%
10,CCOC(=O)[C@H](CCc1ccccc1)N[C@H]1CS[C@H](c2cccs2)CN(CC(=O)O)C1=O [Temocapril HCl],86 ± 1.2%
11,COc1cc2nccc(Oc3ccc(NC(=O)Nc4cc(C)on4)c(Cl)c3)c2cc1OC [Tivozanib (AV-951)],59.7 ± 2.6%
12,Nc1ccn([C@@H]2O[C@H](CO)[C@@H](O)C2(F)F)c(=O)n1 [Gemcitabine HCl],79.5 ± 5%
13,C[C@@H]1CCN(C(=O)CC#N)C[C@@H]1N(C)c1ncnc2[nH]ccc12,79.5 ± 2.5%
14,COc1ccc(C2=N[C@@H](c3ccc(Cl)cc3)[C@@H](c3ccc(Cl)cc3)N2C(=O)N2CCNC(=O)C2)c(OC(C)C)c1 [Nutlin-3],88.6 ± 1.8%
15,CNC(=O)c1cc(Oc2ccc(NC(=O)Nc3ccc(Cl)c(C(F)(F)F)c3)c(F)c2)ccn1 [Regorafenib (BAY 73-4506)],85.6 ± 6.8%
16,CC(=O)c1c(C)c2cnc(Nc3ccc(N4CCNCC4)cn3)nc2n(C2CCCC2)c1=O,50.3% and 42.8%
17,CNC(=O)c1ccc(-c2cnc3ncc(Cc4ccc5ncccc5c4)n3n2)cc1F,80.9 ± 7.9%
18,C=CC(=O)N1CCC(Oc2cc3c(Nc4ccc(Cl)c(Cl)c4F)ncnc3cc2OC)CC1 [Poziotinib (HM781-36B)],68.6 ± 1%
19,CNC(=O)c1cc(Oc2ccc(NC(=O)Nc3ccc(Cl)c(C(F)(F)F)c3)cc2)ccn1 [Sorafenib],64.2 ± 1.6%
20,Nc1nc(F)nc2c1ncn2[C@@H]1O[C@H](CO)[C@@H](O)[C@@H]1O [Fludarabine],96.3 ± 7.3%
